In the supplement of paper PMC6555819:

Experiments:
Assay in all cases: PBM binding z-score (relative to random genomic background probes); higher = stronger binding; sequences stand for … in GC…GCGATTGACAGCGTAGAATGAAGG
[1] = tested on: FXR:RXRa (NR concentration 270 nM, RXRa partner concentration 90 nM)
Summary of the method: (§1)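 Ligand-free nuclear receptor dimers were bound for 1 h to custom Agilent 4×180K protein-binding microarrays. Detection used antibodies against each partner (one per run). Binding z-scores rest on regression-normalized fluorescence, with random background probes as the reference.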

[2] = tested on: LXRa:RXRa (NR concentration 270 nM, RXRa partner concentration 90 nM)
Summary of the method: as §1

[3] = tested on: LXRa homodimer (NR concentration 270 nM)
Summary of the method: as §1

[4] = tested on: LXRb:RXRa (NR concentration 270 nM, RXRa partner concentration 90 nM)
Summary of the method: as §1

[5] = tested on: LXRb homodimer (NR concentration 270 nM)
Summary of the method: as §1

[6] = tested on: PPARa:RXRa (NR concentration 270 nM, RXRa partner concentration 90 nM)
Summary of the method: as §1

[7] = tested on: PPARg:RXRa (NR concentration 180 nM, RXRa partner concentration 90 nM)
Summary of the method: as §1

[8] = tested on: PPARg:RXRa 270nM:90nM, anti-RXR (NR concentration 270 nM, RXRa partner concentration 90 nM)
Summary of the method: as §1

[9] = tested on: PPARg:RXRa 30nM:10nM, anti-RXR (NR concentration 30 nM, RXRa partner concentration 10 nM)
Summary of the method: as §1

[10] = tested on: PPARg:RXRa 90nM:30nM, anti-RXR (NR concentration 90 nM, RXRa partner concentration 30 nM)
Summary of the method: as §1

[11] = tested on: PPARg:RXRa DBDmut IVT, anti-RXR (DBD mutation: RXRa K156A/R161A, NR concentration 270 nM, RXRa partner concentration 90 nM)
Summary of the method: as §1

[12] = tested on: PPARg:RXRa IVT, anti-PPARg (NR concentration 270 nM, RXRa partner concentration 90 nM)
Summary of the method: as §1

[13] = tested on: PPARg DBDmut:RXRa IVT, anti-PPARg (DBD mutation: PPARg1 K132A/R137A, NR concentration 270 nM, RXRa partner concentration 90 nM)
Summary of the method: as §1

[14] = tested on: PPARg DBDmut IVT, anti-PPARg (DBD mutation: PPARg1 K132A/R137A, NR concentration 270 nM)
Summary of the method: as §1

[15] = tested on: PPARg homodimer (NR concentration 180 nM)
Summary of the method: as §1

[16] = tested on: PXR:RXRa (NR concentration 270 nM, RXRa partner concentration 90 nM)
Summary of the method: as §1

[17] = tested on: PXR homodimer (NR concentration 270 nM)
Summary of the method: as §1

[18] = tested on: RARa:RXR (NR concentration 270 nM, RXRa partner concentration 90 nM)
Summary of the method: as §1

[19] = tested on: RARa homodimer (NR concentration 270 nM)
Summary of the method: as §1

[20] = tested on: RARb:RXRa (NR concentration 270 nM, RXRa partner concentration 90 nM)
Summary of the method: as §1

| Sequence | PBM binding z-score [1] | PBM binding z-score [2] | PBM binding z-score [3] | PBM binding z-score [4] | PBM binding z-score [5] | PBM binding z-score [6] | PBM binding z-score [7] | PBM binding z-score [8] | PBM binding z-score [9] | PBM binding z-score [10] | PBM binding z-score [11] | PBM binding z-score [12] | PBM binding z-score [13] | PBM binding z-score [14] | PBM binding z-score [15] | PBM binding z-score [16] | PBM binding z-score [17] | PBM binding z-score [18] | PBM binding z-score [19] | PBM binding z-score [20] |
| --- | --- | --- | --- | --- | --- | --- | --- | --- | --- | --- | --- | --- | --- | --- | --- | --- | --- | --- | --- | --- |
| CGAACTAGGTCATCCAGGACAGAGAATACATTGA | 4.18 | 2.74 | 0.462 | 2.08 | 0.0984 | 4.79 | 7.72 | 6.45 | 3.83 | 5.81 | 8.15 | 8.34 | 2.22 | 1.68 | 1.64 | 1.97 | 1.05 | 2.45 | 0.545 | 3.79 |
| GCTTACGGGTCAAAGGTTAGAGCATGAATAGAAT | 7.32 | 5.34 | 0.175 | 5.27 | -0.0451 | 6.73 | 10.6 | 8.89 | 8.08 | 9.45 | 4.34 | 5.74 | 0.587 | 1.17 | 3.25 | 5.59 | 0.235 | 7.74 | 0.552 | 4.37 |
| TCGAGTAGGTTAGTCGGGGCCTTCAGCCAACATA | -0.352 | -0.131 | -0.672 | 0.0154 | -1.21 | 0.259 | -0.8 | 0.291 | 0.448 | 0.62 | 1.83 | 1.08 | -1.4 | -0.48 | -0.555 | -0.49 | -0.597 | -0.0225 | -1.38 | 0.0952 |
| TTGCCTAGGTCAGATCGGGCCAGTATACGCTATA | 2.67 | 1.04 | -0.621 | 0.692 | -0.831 | 1.51 | 0.532 | 0.852 | -0.179 | 0.0126 | 0.589 | 1.07 | -1.83 | -1.18 | 0.162 | 1.47 | -0.653 | 1.46 | -0.953 | 3.07 |
| CCTTACGGGTCGCTCCAGGTTATAGCATCGGAGT | 1.38 | 2.13 | -0.172 | 0.57 | -0.524 | 1.24 | 0.136 | 0.211 | -0.551 | -0.391 | 0.145 | 0.244 | -1.18 | -0.791 | 0.495 | 1.93 | -0.171 | 1.02 | -0.313 | 1.22 |
| CCTCGGAGGACAACAGGAGGTCAGAACTGCCAGA | 0.84 | 1.86 | 1.93 | 1.49 | -0.518 | 1.78 | 0.525 | -0.182 | -0.754 | -0.55 | 0.236 | 0.269 | -1.45 | -1.02 | 1.52 | 1.92 | 0.393 | 2.08 | 0.134 | 2.68 |
| CCTCGGAGGACAGATGGTCAGAGCTGTCCGCTTT | -0.143 | -0.35 | -0.187 | -0.927 | -0.896 | -0.597 | -0.644 | -0.669 | -1.17 | -0.907 | -0.386 | -0.558 | -1 | -1.4 | 0.238 | -0.384 | -0.503 | -0.309 | -0.685 | 0.479 |
